Our source for the Potency values is PubChem BioAssay (Tox21).

Results filed as inconclusive are left out. A call without a number means that no potency is given here. Calls of active or inactive are those of the source. Calls follow the shape of the dose curve; as a rule, active = well fitted cell-killing curve with a large enough effect in the repeat runs; inconclusive = weak or mixed curves, or effect the other way; inactive = flat fitted curve, though single readings scatter.

Assay [1] can be described thus: cAMP Responsive Elements (CRE) small molecule antagonists, cell-based qHTS assay: qHTS cell viability counter screen (AID 2060913). Also: nearly all actives have a fitted effect of over 40% in size. Put shortly: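 CRE-bla HEK293T cells (2,000/well, 18 h) given compound plus NKH477 0.25 uM final for 3 h at 37C; viability counter-screen by CellTiter-Glo luminescence in same wells after 30 min.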
Assay [2] can be described thus: cAMP Responsive Elements (CRE) small molecule agonists, cell-based qHTS assay: qHTS cell viability counter screen (AID 2060914).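 Also: viability read after 3 h of compound exposure; nearly all actives have a fitted effect of over 50% in size.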 Put shortly:
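CRE-bla HEK293T cells in 10% dialyzed FBS medium were exposed to compounds for 3 h at 37C after 18 h plating. CellTiter-Glo was then added in the same wells, and luminescence was read after 30 min at room temperature.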

In the case of `CCN(CCO)CCO`, the Potency result in assay [1] and in assay [2] was “inactive” throughout.

`CC12CC1(C)C(=O)N(c1cc(Cl)cc(Cl)c1)C2=O` (configuration not stated): the Potency result in assay [1] and in assay [2] was “inactive” in each case.

In the case of `CCOc1ccc(N)cc1`, the Potency result in assay [1] and in assay [2] was “inactive” throughout.

For the molecule `O=C(Cc1ccccc1)OCc1ccccc1`, the Potency result in assay [1] and in assay [2] was “inactive” each time.

As for `CCNc1nc(Cl)nc(NC(C)(C)C)n1`, the Potency result in assay [1] and in assay [2] was “inactive” each time.

Consider `CCCCCCCCCBr`, for which the Potency entry in assay [1] and in assay [2] was “inactive” in each case.

As for `ClC1=C(Cl)C2(Cl)C3C(Cl)C=CC3C1(Cl)C2(Cl)Cl` (configuration not stated), the Potency result in assay [1] and in assay [2] was “inactive” throughout.

On to `[O-][Cl+2]([O-])O`, for which the Potency entry in assay [1] and in assay [2] was “inactive” throughout.

Regarding `CS(=O)(=O)Cl`, the Potency result in assay [1] and in assay [2] was “inactive” each time.

In the case of `CCc1cc2c(s1)-n1c(C)nnc1CN=C2c1ccccc1Cl`, the Potency result in assay [1] and in assay [2] was “inactive” in each case.

With `NCCc1ccc(O)cc1`, the Potency result in assay [1] and in assay [2] was “inactive” throughout.

Consider `O=[N+]([O-])c1cccc(O)c1`, for which the Potency entry in assay [1] and in assay [2] was “inactive” each time.

As to `CCCCCCCCCCCCCN1CC(C)OC(C)C1` (configuration not stated), the Potency entry in assay [1] and in assay [2] was “inactive” throughout.

`COC(=O)Nc1nc2ccccc2[nH]1`: the Potency result in assay [1] and in assay [2] was “inactive” each time.

As to `COP(=S)(OC)SCn1nnc2ccccc2c1=O`, the Potency entry in assay [1] and in assay [2] was “inactive” each time.

Take `[N-]=[N+]=[N-]`: the Potency entry in assay [1] and in assay [2] was “inactive” throughout.

Consider `Clc1ccc(Cl)cc1`, for which the Potency result in assay [1] and in assay [2] was “inactive” throughout.

With `C[C@]12CCC(=O)C=C1CC[C@@H]1[C@@H]2CC[C@@]2(C)[C@H]1CC[C@]2(C)O`, the Potency result in assay [1] and in assay [2] was “inactive” each time.

On to `CCC(Cl)CCl` (configuration not stated), for which the Potency result in assay [1] and in assay [2] was “inactive” throughout.

As for `CN(C)CCc1c[nH]c2cccc(O)c12`, the Potency entry in assay [1] and in assay [2] was “inactive” each time.

Take `CC(Oc1cc(Cl)c(Cl)cc1Cl)C(=O)O` (configuration not stated): the Potency entry in assay [1] and in assay [2] was “inactive” throughout.

On to `Oc1ccc(C2(c3ccc(O)cc3)CCCCC2)cc1`, for which the Potency result in assay [1] and in assay [2] was “inactive” in each case.

Turning to `OC(Cc1ccccc1Cl)(Cn1[nH]cnc1=S)C1(Cl)CC1` (configuration not stated), the Potency entry in assay [1] and in assay [2] was “inactive” throughout.

Consider `O=C(N[C@H]1CN2CCC1CC2)c1ccc2c(c1)OCCO2`, for which the Potency entry in assay [1] and in assay [2] was “inactive” throughout.

Regarding `ClCc1ccc(Cl)cc1Cl`, the Potency result in assay [1] and in assay [2] was “inactive” throughout.

With `CN1CC[C@]23c4c5ccc(O)c4O[C@H]2[C@@H](O)C=C[C@H]3[C@H]1C5`, the Potency entry in assay [1] and in assay [2] was “inactive” throughout.

As to `CCCSP(=S)(OCC)Oc1ccc(Cl)cc1Cl` (configuration not stated), the Potency result in assay [1] and in assay [2] was “inactive” in each case.

As to `CCOS(=O)(=O)OCC`, the Potency entry in assay [1] and in assay [2] was “inactive” in each case.

Consider `COc1cc(CC(C)N)cc(OC)c1OC` (configuration not stated), for which the Potency entry in assay [1] and in assay [2] was “inactive” in each case.

Regarding `CC(C)C(=O)Cl`, the Potency entry in assay [1] and in assay [2] was “inactive” each time.

On to `CCCCNC(=O)OCC#CI`, for which the Potency result in assay [1] and in assay [2] was “inactive” each time.

With `O=C(Cl)OCCOCCOC(=O)Cl`, the Potency result in assay [1] and in assay [2] was “inactive” each time.

On to `CCOP(=S)(OCC)OP(=S)(OCC)OCC`, for which the Potency result in assay [1] and in assay [2] was “inactive” in each case.

Regarding `O=C(CCl)c1ccc(Cl)cc1Cl`, the Potency result in assay [1] and in assay [2] was “inactive” each time.

As to `Clc1ccccc1-c1nnc(-c2ccccc2Cl)nn1`, the Potency result in assay [1] and in assay [2] was “inactive” in each case.

As for `CCC(C)(C)c1ccc(O)cc1`, the Potency result in assay [1] and in assay [2] was “inactive” each time.

As to `CSc1nc(NC(C)C)nc(NC(C)C)n1`, the Potency entry in assay [1] and in assay [2] was “inactive” throughout.

Regarding `NCc1cccnc1`, the Potency result in assay [1] and in assay [2] was “inactive” each time.

Regarding `C=CC(=O)OCC(CC)CCCC` (configuration not stated), the Potency entry in assay [1] and in assay [2] was “inactive” each time.

Turning to `OCc1ccco1`, the Potency entry in assay [1] and in assay [2] was “inactive” throughout.

Turning to `CC(C)(O)C#N`, the Potency result in assay [1] and in assay [2] was “inactive” in each case.

For `O=P(O)(Oc1ccccc1)Oc1ccccc1`, the Potency entry in assay [1] and in assay [2] was “inactive” each time.

With `CCO[C@H]1O[C@@H]2OC3(C)CC[C@H]4[C@H](C)CC[C@@H]([C@H]1C)[C@@]24OO3`, the Potency result in assay [1] and in assay [2] was “inactive” throughout.

For the molecule `CCCCCCCCCc1ccc(O)cc1`, the Potency entry in assay [1] and in assay [2] was “inactive” throughout.

In the case of `O=C(Cl)C(Cl)(Cl)Cl`, the Potency entry in assay [1] and in assay [2] was “inactive” throughout.

Turning to `c1ccc2c(c1)CCNC2`, the Potency entry in assay [1] and in assay [2] was “inactive” each time.

For `CC(C)(C)N(NC(=O)c1ccc(Cl)cc1)C(=O)c1ccccc1`, the Potency result in assay [1] and in assay [2] was “inactive” each time.

Regarding `CC(C)CC(N(C)C)C1(c2ccc(Cl)cc2)CCC1` (configuration not stated), the Potency result in assay [1] and in assay [2] was “inactive” throughout.

As to `CNC(=O)/C=C(\C)OP(=O)(OC)OC`, the Potency result in assay [1] and in assay [2] was “inactive” throughout.

For the molecule `O=[N+]([O-])c1ccc(Cl)c(Cl)c1`, the Potency result in assay [1] and in assay [2] was “inactive” throughout.

Turning to `CCOCN(C(=O)CCl)c1c(C)cccc1CC`, the Potency entry in assay [1] and in assay [2] was “inactive” in each case.

On to `C[C@H](N)[C@H](O)c1ccc(O)c(O)c1`, for which the Potency result in assay [1] and in assay [2] was “inactive” in each case.

For `CN(C)C(=S)S`, the Potency entry in assay [1] and in assay [2] was “inactive” in each case.

Consider `CCOP(=O)(OCC)OP(=O)(OCC)OCC`, for which the Potency result in assay [1] and in assay [2] was “inactive” in each case.

Turning to `CC(C)=CC1C(C(=O)OCc2coc(Cc3ccccc3)c2)C1(C)C` (configuration not stated), the Potency entry in assay [1] and in assay [2] was “inactive” in each case.

Consider `BrCC(Br)(Br)Br`, for which the Potency result in assay [1] and in assay [2] was “inactive” in each case.

In the case of `C=C(Cl)CSC(=S)N(CC)CC`, the Potency entry in assay [1] and in assay [2] was “inactive” each time.

As for `O=Cc1ccc(Cl)cc1Cl`, the Potency entry in assay [1] and in assay [2] was “inactive” throughout.

On to `CC[N+]1(C)CCCC1`, for which the Potency entry in assay [1] and in assay [2] was “inactive” each time.

`COc1ccc2c(c1OC)C(=O)O[C@@H]2[C@H]1c2cc3c(cc2CCN1C)OCO3`: the Potency entry in assay [1] and in assay [2] was “inactive” throughout.

In the case of `CN(CCCC(=O)c1cccnc1)N=O`, the Potency result in assay [1] and in assay [2] was “inactive” throughout.
